This passage reports IC50 results from PubChem BioAssay AID2501 (Southern Research Specialized Biocontainment Screening …, 2010).

The whole screen tested about 2,200 compounds, of which about 1,200 (55%) were called active. No cut-off is given here; in the data, nearly all actives have IC50 up to about 92 µM. So high a share suggests a set chosen from earlier hits. The list shows a part of the results.

The nature of this assay: counter assay for TAg ATPase ADP read-out – biochemical, ADP-Hunter, fluorescence, counter-screen (AID 2501).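 For inhibition: higher means more inhibition.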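 Note: purified T antigen ATPase.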 The conditions noted are these: series mostly up to 100 µM. (A counterscreen serves to expose hits that act by an unwanted route or on another target.)
Regarding `CCN(CC)c1ccc(/C=N/O)cc1`, the concentration for half-maximal inhibition (IC50) is 4.69 µM (active).
Then `NC(=S)N=Nc1ccc(NN=C(N)N)cc1`, with 6.85 µM (active).
`COc1ccc(N2CCN(C(CNC(=O)C3CCCCC3)c3cccnc3)CC2)cc1` (stereo not given): the IC50 is 9.65 µM (active).
For `CCn1cnc2cc(NCc3cccc(OC)c3O)ccc21`, the half-maximal inhibitory concentration (IC50) was 3.71 µM (active).
Then `Cc1ccc(/C=N/N2C(=O)c3ccccc3NC2c2ccc(C)cc2)cc1` (stereo not given), with “inactive”; and `CC(C)N1CN(c2ccccc2)C(=S)N(c2ccccc2)C1`, with “inactive”; and `O=C(Cn1c(=O)oc2ccccc21)Nc1n[nH]c(=S)s1`, with 88.8 µM (active).
Regarding `O=S(=O)(O)c1cccc2c(N=Nc3ccc(O)c4ncccc34)cccc12`, the IC50 result is “inactive”.
Turning to `CC(C)=CCc1c(O)c(CC=C(C)C)c2c(c1O)-c1cc(O)c(O)cc1CC2`, the IC50 result was “inactive”.
As to `CC(C)c1ccc(S(=O)(=O)N2CCN(CCC(=O)Nc3ccc(N(C)C)cc3)CC2)cc1`, the IC50 is 12 µM (active).
Consider `O=c1cc(-c2ccc(Br)cc2)[nH][nH]1`, for which the IC50 was 12.3 µM (active).
Then `Cc1ccnc(NS(=O)(=O)c2ccccc2)n1`, with “inactive”; and `COc1cc(O)ccc1C(=O)CCc1ccc(O)cc1`, with 6.75 µM (active).
The entry for `CCN(CC)S(=O)(=O)c1ccc(N2CCCCC2)c(NC(=O)/C=C/c2cc(OC)c(OC)c(OC)c2)c1` is “inactive”.
With `Cc1ccc(N2CSC3=C(C#N)C(c4cccs4)CC(=O)N3C2)cc1` (stereo not given), the half-maximal inhibitory concentration (IC50) is 23.6 µM (active).
For `CN(C)c1ccc(Nc2nc(N)c([N+](=O)[O-])c(N3CCOCC3)n2)cc1`, the IC50 was 4.28 µM (active).
For the molecule `CS(=O)(=O)N1CCc2cc(C(=O)Nc3ccc(O)cc3)ccc21`, the IC50 is 7.2 µM (active).
Then `C=CCOC(=O)C1=C[C@@H](c2ccc3c(c2)OCO3)C[C@@H](OCCCCO)O1`, with “inactive”; and `COc1ccc(NC2CCCN(C(=O)c3ccc(C(C)=O)cc3)C2)cc1` (stereo not given), with 2.06 µM (active).
`CCOc1ccc(NCc2nnc(SCC(=O)Nc3cc(C)on3)n2-c2ccc(OC)cc2)cc1`: the IC50 was 13.5 µM (active).
Take `COc1cc(/C=N/n2c(-c3n[nH]c4c3CCC4)n[nH]c2=S)ccc1O`: the IC50 was 5.13 µM (active).
The entry for `CCSS(=O)(=O)c1cccc2cccnc12` is “inactive”; for `CCS(=O)(=O)C1=NN2C(=N)/C(=C\c3ccc(SCc4ccco4)o3)C(=O)N=C2S1` it is “inactive”.
`CN(C)c1nc(NCc2ccccc2)nc(N/N=C/c2ccc(Cl)cc2Cl)n1`: the IC50 result is “inactive”.
As for `Cc1ccnc(-n2sc3ccccc3c2=O)n1`, the IC50 was 9.06 µM (active).
Take `NC(=O)c1ccsc1NC(=O)C1CCN(S(=O)(=O)c2cccs2)CC1`: the IC50 result is “inactive”.
As to `CC(C)C1N=C2c3ccccc3N=C(SCC(=O)c3ccc(O)c(O)c3)N2C1=O` (stereo not given), the half-inhibitory concentration (IC50) is 4.05 µM (active).
Regarding `CNC(=O)c1ccc(-c2sc3nc(N4CCOCC4)c4c(c3c2N)CCCC4)o1`, the IC50 was 14.8 µM (active).
Consider `Oc1ccc(N2CCN(C(c3ccccn3)c3nnnn3C3CCCC3)CC2)cc1` (stereo not given), for which the 50% inhibitory concentration (IC50) was 3.68 µM (active).
Then `CN(C)c1ccc(NC(=O)c2ccc3nc[nH]c3c2)cc1`, with 3.67 µM (active); and `COc1cc(/C=N/Nc2nc(=O)[nH]nc2C)ccc1O`, with 6.46 µM (active).
The entry for `O=C(NN1C(=O)/C(=C/C=C/c2ccco2)SC1=S)c1ccccc1O` is “inactive”; for `Cc1cc(C)c2c(CCl)cc(=O)oc2c1` it is “inactive”.
As to `COc1cc(/C=N/NC(=O)c2ccc(Cn3cc([N+](=O)[O-])cn3)o2)cc(Br)c1O`, the 50% inhibitory concentration (IC50) was 8.55 µM (active).
Then `O=C1NC(=S)S/C1=C/c1ccc(N2CCOCC2)o1`, with 18.9 µM (active); and `CCS(=O)(=O)c1ncc(Cl)c(C(=O)Nc2ccc(S(=O)(=O)N3CCCC(C)C3)cc2)n1` (stereo not given), with “inactive”; and `CCOc1cc(S(=O)(=O)n2nc(C)cc2C)ccc1Br`, with “inactive”.
Then `CN(C)CCNC(=O)C(=O)Nc1ccc2c(c1)N(S(=O)(=O)c1cccs1)CCC2`, with “inactive”; and `CCS(=O)(=O)C1=NN2C(=N)/C(=C\c3ccc(OC(=O)c4ccco4)c(OC)c3)C(=O)N=C2S1`, with 54.2 µM (active); and `CCOC(=O)c1c(NC(=O)/C=C/C(=O)O)sc(C)c1-c1ccc(Cl)cc1`, with “inactive”.
Then `Oc1ccc2ccccc2c1C=Nc1ccc(N2CCOCC2)cc1`, with 2.74 µM (active).
For `Cn1ncc2nnn(-c3ccccc3)c(=O)c21`, the IC50 entry was “inactive”.
`Oc1ccc(/C=N/Nc2nccnc2Cl)c(O)c1`: the 50% inhibitory concentration (IC50) is 11.8 µM (active).
In the case of `COc1ccc(C2=CC3=C(Br)C(=O)C(C)(OC(=O)c4ccc(Cl)nc4)C(=O)C3=CO2)cc1` (stereo not given), the IC50 result is “inactive”.
Consider `CCCCC(CC)CN=C(N)NC(N)=NCCCCCCN=C(N)NC(N)=NCC(CC)CCCC` (stereo not given), for which the IC50 result is “inactive”.
The figure for `CN(C)c1ccc(NC(=O)CN2CCC(N3CCCCC3)CC2)cc1` is 6.64 µM (active); for `Cc1cc(SCC(=O)c2ccccc2)nc(C)n1` it is “inactive”.
Then `O=C(c1ccc(Cl)cc1)C1CCCN(C(=O)c2csnn2)C1` (stereo not given), with “inactive”; and `COc1cc(C2C(C#N)=C(N)Oc3n[nH]c(-c4cccnc4)c32)cc(Br)c1O` (stereo not given), with 16.7 µM (active); and `COc1cc(C(=O)N/N=C(\C)Cn2nc([N+](=O)[O-])cc2C)ccc1O`, with 16.1 µM (active).
The entry for `CCc1cc(=O)oc2cc(OCC(N)=O)c(Cl)cc12` is “inactive”.
As to `Cc1ccc(C2C(C#N)=C(N)Oc3c2oc(CO)cc3=O)o1` (stereo not given), the IC50 result was “inactive”.
For the molecule `CCc1ccc2cccc3c2c1N=CN3C`, the concentration for half-maximal inhibition (IC50) is 8.65 µM (active).
Then `NNC(=O)c1cc(-c2ccccc2)sc1N`, with 8.67 µM (active); and `O=C1CCCC2=C1C(c1ccc(Br)cc1)c1c([nH]c(=S)[nH]c1=O)N2` (stereo not given), with 92 µM (active).
On to `Nc1n[nH]c(=S)n1/N=C1/C(=O)Nc2ccccc21`, for which the half-maximal inhibitory concentration (IC50) was 9.5 µM (active).
The figure for `COCCCNC(=S)N/N=C/c1ccc(O)cc1` is 1.83 µM (active); for `Cc1cc(C)nc(SSc2nc(C)cc(C)n2)n1` it is “inactive”; for `Nc1c(C(=O)NC2CC2)sc2nc3c(c(-c4ccco4)c12)CC/C3=C/c1ccco1` it is “inactive”.
Consider `FC(F)(F)c1ccc(Cl)c(-n2c(-c3cc(-c4ccco4)[nH]n3)n[nH]c2=S)c1`, for which the IC50 entry was “inactive”.
Then `COc1ccc(-c2cc(-c3ccco3)[nH]c(=O)c2C#N)cc1OC`, with “inactive”.
On to `Nc1ccc(-c2nc3c(Cl)cc(N)cc3[nH]2)cc1`, for which the concentration for half-maximal inhibition (IC50) is 4.91 µM (active).
The figure for `Oc1ccc(/C=N/NC(=S)NCCN2CCOCC2)c(O)c1` is 4.25 µM (active).
With `O=C(N/N=C/c1ccc(O)cc1O)/C(=C/c1ccccc1)CCO`, the 50% inhibitory concentration (IC50) was 11.2 µM (active).
Take `COc1cccc(CC2(CO)CCCN(Cc3sc(N4CCCC4)nc3Cl)C2)c1` (stereo not given): the IC50 entry is “inactive”.
The figure for `CN(C)c1ccc(NC(=O)C(=O)C2C(=O)Nc3ccccc32)cc1` (stereo not given) is 1.57 µM (active); for `O=C1N/C(=C\c2ccc(O)cc2)C(O)=C1C=NCc1ccccc1` it is 5.69 µM (active).
With `CCCOc1ccc(C(=O)N2CC3(CC(c4cccc(NC(=O)[C@@H]5CCC(=O)N5)c4)=NO3)C[C@H]2C(=O)NC2(C(N)=O)CC2)cc1` (stereo not given in full), the IC50 entry was “inactive”.
With `O=S(=O)(O)c1cc(O)c2c(O)c(N=Nc3cc(Cl)ccc3O)c(S(=O)(=O)O)cc2c1`, the IC50 was 81.2 µM (active).
Regarding `Oc1ccc(-c2cn3ccccc3n2)cc1`, the half-inhibitory concentration (IC50) is 3.69 µM (active).
The entry for `CCOC(=O)c1cc(NC(=O)c2cccnc2)ccn1` is “inactive”; for `CCCCn1c(=O)c2ccccc2n2c(=S)[nH]nc12` it is 11.3 µM (active); for `CCc1ccccc1N1CSC2=C(C#N)C(c3ccccc3F)CC(=O)N2C1` (stereo not given) it is “inactive”.
Then `ClCC1=Nc2cccc3cccc(c23)N1`, with 4.21 µM (active); and `O=C(CC(=O)N/N=C/c1ccc(O)cc1)N/N=C/c1ccc(O)cc1`, with 1.98 µM (active); and `CCOc1cc(NC2CS(=O)(=O)CC2O)c(OCC)cc1NC(=O)c1ccccc1` (stereo not given), with 4.18 µM (active).
Consider `COc1ccc(NN=Nc2nc3c([nH]2)c(=O)n(C)c(=O)n3C)cc1`, for which the 50% inhibitory concentration (IC50) was 25.4 µM (active).
The entry for `Cc1c(C=NCCOCc2ccccc2)cnn1C` is “inactive”.
Consider `O=c1c(-c2ccc(O)cc2)coc2cc(OC3OC(CO)C(O)C(O)C3O)ccc12` (stereo not given), for which the 50% inhibitory concentration (IC50) is 12.9 µM (active).
Then `NC(=O)[C@@H]1CCCCNc2c(I)cc([N+](=O)[O-])cc2C(=O)N[C@@H](CCC(=O)O)C(=O)N[C@@H](CO)C(=O)N1`, with “inactive”; and `O=C(CN1C(=O)/C(=C/c2ccco2)SC1=S)Nc1ccc(O)c(C(=O)O)c1`, with “inactive”.
In the case of `COc1cc(/C=N/NC(=O)C(=O)NCc2ccco2)ccc1O`, the IC50 is 5.14 µM (active).
Take `C=CCOc1ccc(CNc2ccc3[nH]c(=O)[nH]c3c2)cc1OCC`: the IC50 was 3.26 µM (active).
Then `O=C(c1cccc(-c2ccc(O)cc2)c1)N1CCOCC1`, with 4.07 µM (active); and `COc1cc(/C=N/Nc2nc3ccccc3[nH]2)cc(OC)c1O`, with 6.33 µM (active).
Regarding `CNS(=O)(=O)c1cc(NC(=O)CCCNC(=O)c2ccc(Cl)cc2)ccc1C`, the IC50 result is “inactive”.
The figure for `CC(Cc1ccc(O)c(O)c1)C(C)Cc1ccc(O)c(O)c1` (stereo not given) is 22.3 µM (active); for `CC(=O)Nc1ccc(N2CCCCC2)cc1` it is 12.1 µM (active).
Take `NS(=O)(=O)c1ccc(NC(=O)COC(=O)c2ccc(Cl)nc2)cc1`: the IC50 entry is “inactive”.
The figure for `CN1/C(=C\C=N\NC(=O)c2ccc(O)cc2)C(C)(C)c2ccccc21` is 8.51 µM (active); for `CC1(C)Cc2c(C#N)c(N3CCCC3)nc(-c3ccco3)c2CO1` it is “inactive”.
Turning to `O=C(CCn1cnc2ccccc21)N/N=C/c1ccc(O)cc1`, the IC50 was 7.9 µM (active).
On to `CCCNC(=O)NS(=O)(=O)c1ccc(Cl)cc1`, for which the IC50 entry is “inactive”.
The entry for `COc1cccc2sc(Nc3nnc(-c4cccs4)o3)nc12` is “inactive”; for `CNC(=O)c1ccc(-c2sc3nc(N4CCOCC4)c4c(c3c2N)CC(C)(C)OC4)o1` it is 3.18 µM (active).
With `COc1ccc(Nc2ccc(Cl)cc2)c(C(=O)O)c1`, the IC50 is 9.23 µM (active).
Then `CNC(=O)COc1ccc(C=O)cc1OC`, with “inactive”.
With `O=C(CCN1C(=O)/C(=C/c2ccco2)SC1=S)Nc1ccc(C(=O)O)c(O)c1`, the IC50 entry was “inactive”.
The entry for `O=[N+]([O-])/C=C\c1ccc(N2CCOCC2)cc1` is “inactive”; for `Cc1ccc(NC(=O)CN2C(=O)N/C(=C/c3cc(C)n(-c4cccc(C(=O)O)c4)c3C)C2=O)cc1` it is “inactive”.
Consider `CCc1ccc(OCc2nnc(SCC(=O)Nc3cccc(C(=O)N4CCOCC4)c3)o2)cc1`, for which the IC50 entry was “inactive”.
The figure for `O=C(Nc1ccc(Nc2ccccc2)cc1)N1CCOCC1` is 3.84 µM (active).
Then `CCn1c(SCC(=O)Nc2cccc(C(C)=O)c2)nnc1C(C)C`, with “inactive”; and `O=c1cc(CN2CCN(Cc3ccccc3)CC2)c2ccc(O)c(O)c2o1`, with 10.9 µM (active); and `COc1ccc(C2=CC3=C(Br)C(=O)C(C)(OC(=O)c4ccco4)C(=O)C3=CO2)cc1` (stereo not given), with “inactive”.

Usually IC50 stands for the midpoint of a concentration-inhibition curve.
